In the library only some 12% were active in any assay of this set; here they are far more common.
Sfp inh = qHTS Assay for Inhibitors of Bacillus subtilis Sfp phosphopantetheinyl transferase (PPTase) | 4'-phosphopantetheinyl transferase ffp (Bacillus subtilis), Q9F4F7 | Biochemical Sfp PPTase activity, qHTS | Potency, µM, most hits filed as inhibitors | actives 3.5% (n = 310,000) | AID 1490, 2009;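 further: the enzyme is Sfp with the accession as filed and its product quenches rhodamine fluorescence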
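Buffer: 50 mM Hepes-Na pH 7.6, 10 mM MgCl2, 0.01% Nonidet P-40, 0.01% BSA. Enzyme 15 nM, pre-exposed to compound 15 min; substrates then added and fluorescence change tracked over 30 min.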
HP1b binding inh = HTS for Inhibitors of HP1-beta Chromodomain Interactions with Methylated Histone Tails; Chromobox protein homolog 1 (Homo sapiens), P83916; AlphaScreen HP1-beta / biotin-H3K9me3 peptide binding; Potency, µM (series often up to 114 µM), most hits filed as inhibitors; actives 0.56% (n = 390,000); further: nearly all actives have a fitted effect of over 70% in size
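Compound inhibition of the preformed complex between 50 nM HP1-beta and 50 nM biotinylated H3K9me3 peptide was read by AlphaScreen. Buffer was PBS pH 7.4 with 0.01% Tween-20. Incubations ran 30 min at room temperature, with 10 ug/mL donor/acceptor beads.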
JMJD2A Tudor inh = qHTS Assay for Inhibitors of JMJD2A-Tudor Domain; Potency, µM (series often up to 114 µM), actives largely listed as inhibitors; AlphaScreen JMJD2A-Tudor / H3K4me3 peptide binding; actives 4.4% (n = 390,000); Lysine-specific demethylase 4A (Homo sapiens), O75164; further: nearly all actives have a fitted effect of over 50% in size
G9a block = qHTS Assay for Inhibitors of Histone Lysine Methyltransferase G9a; G9a H3K9 monomethylation, AlphaScreen, 2 h; Histone-lysine N-methyltransferase EHMT2 (Homo sapiens), Q96KQ7; AID 504332, 2011; Potency, µM (doses to about 102 µM), usual class: inhibitors; actives 8.8% (n = 350,000); further: nearly all actives have a fitted effect of over 75% in size
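Chemiluminescent proximity detection of H3K9 monomethylation, read after 10 min bead incubation in the dark. Reaction: 20 nM G9a, 500 nM biotin-H3K9 peptide, 20 uM SAM cofactor, 2 h, room temperature, following 15 min enzyme-compound preincubation.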
PLK1 PBD inh = qHTS for Inhibitors of PLK1-PDB (polo-like kinase 1 - polo-box domain): Primary Screen; Plk1 PBD binding of FITC phosphopeptide, fluorescence polarization; actives 2.8% (n = 360,000); Potency, µM, most hits filed as inhibitors; Serine/threonine-protein kinase PLK1 (Homo sapiens), P53350; further: series mostly up to about 57 µM; nearly all actives have a fitted effect of over 65% in size
BAZ2B block = qHTS Assay for Inhibitors of BAZ2B | Bromodomain adjacent to zinc finger domain protein 2B (Homo sapiens), Q9UIF8 | AlphaScreen BAZ2B-H3K14Ac peptide displacement | Potency, µM (top dose mostly 114 µM), most hits filed as inhibitors | actives 4.4% (n = 360,000) | AID 504333, 2011; further: nearly all actives have a fitted effect of over 60% in size
Target sequence (Q9UIF8 whole entry, looked up, the tested form may be a part): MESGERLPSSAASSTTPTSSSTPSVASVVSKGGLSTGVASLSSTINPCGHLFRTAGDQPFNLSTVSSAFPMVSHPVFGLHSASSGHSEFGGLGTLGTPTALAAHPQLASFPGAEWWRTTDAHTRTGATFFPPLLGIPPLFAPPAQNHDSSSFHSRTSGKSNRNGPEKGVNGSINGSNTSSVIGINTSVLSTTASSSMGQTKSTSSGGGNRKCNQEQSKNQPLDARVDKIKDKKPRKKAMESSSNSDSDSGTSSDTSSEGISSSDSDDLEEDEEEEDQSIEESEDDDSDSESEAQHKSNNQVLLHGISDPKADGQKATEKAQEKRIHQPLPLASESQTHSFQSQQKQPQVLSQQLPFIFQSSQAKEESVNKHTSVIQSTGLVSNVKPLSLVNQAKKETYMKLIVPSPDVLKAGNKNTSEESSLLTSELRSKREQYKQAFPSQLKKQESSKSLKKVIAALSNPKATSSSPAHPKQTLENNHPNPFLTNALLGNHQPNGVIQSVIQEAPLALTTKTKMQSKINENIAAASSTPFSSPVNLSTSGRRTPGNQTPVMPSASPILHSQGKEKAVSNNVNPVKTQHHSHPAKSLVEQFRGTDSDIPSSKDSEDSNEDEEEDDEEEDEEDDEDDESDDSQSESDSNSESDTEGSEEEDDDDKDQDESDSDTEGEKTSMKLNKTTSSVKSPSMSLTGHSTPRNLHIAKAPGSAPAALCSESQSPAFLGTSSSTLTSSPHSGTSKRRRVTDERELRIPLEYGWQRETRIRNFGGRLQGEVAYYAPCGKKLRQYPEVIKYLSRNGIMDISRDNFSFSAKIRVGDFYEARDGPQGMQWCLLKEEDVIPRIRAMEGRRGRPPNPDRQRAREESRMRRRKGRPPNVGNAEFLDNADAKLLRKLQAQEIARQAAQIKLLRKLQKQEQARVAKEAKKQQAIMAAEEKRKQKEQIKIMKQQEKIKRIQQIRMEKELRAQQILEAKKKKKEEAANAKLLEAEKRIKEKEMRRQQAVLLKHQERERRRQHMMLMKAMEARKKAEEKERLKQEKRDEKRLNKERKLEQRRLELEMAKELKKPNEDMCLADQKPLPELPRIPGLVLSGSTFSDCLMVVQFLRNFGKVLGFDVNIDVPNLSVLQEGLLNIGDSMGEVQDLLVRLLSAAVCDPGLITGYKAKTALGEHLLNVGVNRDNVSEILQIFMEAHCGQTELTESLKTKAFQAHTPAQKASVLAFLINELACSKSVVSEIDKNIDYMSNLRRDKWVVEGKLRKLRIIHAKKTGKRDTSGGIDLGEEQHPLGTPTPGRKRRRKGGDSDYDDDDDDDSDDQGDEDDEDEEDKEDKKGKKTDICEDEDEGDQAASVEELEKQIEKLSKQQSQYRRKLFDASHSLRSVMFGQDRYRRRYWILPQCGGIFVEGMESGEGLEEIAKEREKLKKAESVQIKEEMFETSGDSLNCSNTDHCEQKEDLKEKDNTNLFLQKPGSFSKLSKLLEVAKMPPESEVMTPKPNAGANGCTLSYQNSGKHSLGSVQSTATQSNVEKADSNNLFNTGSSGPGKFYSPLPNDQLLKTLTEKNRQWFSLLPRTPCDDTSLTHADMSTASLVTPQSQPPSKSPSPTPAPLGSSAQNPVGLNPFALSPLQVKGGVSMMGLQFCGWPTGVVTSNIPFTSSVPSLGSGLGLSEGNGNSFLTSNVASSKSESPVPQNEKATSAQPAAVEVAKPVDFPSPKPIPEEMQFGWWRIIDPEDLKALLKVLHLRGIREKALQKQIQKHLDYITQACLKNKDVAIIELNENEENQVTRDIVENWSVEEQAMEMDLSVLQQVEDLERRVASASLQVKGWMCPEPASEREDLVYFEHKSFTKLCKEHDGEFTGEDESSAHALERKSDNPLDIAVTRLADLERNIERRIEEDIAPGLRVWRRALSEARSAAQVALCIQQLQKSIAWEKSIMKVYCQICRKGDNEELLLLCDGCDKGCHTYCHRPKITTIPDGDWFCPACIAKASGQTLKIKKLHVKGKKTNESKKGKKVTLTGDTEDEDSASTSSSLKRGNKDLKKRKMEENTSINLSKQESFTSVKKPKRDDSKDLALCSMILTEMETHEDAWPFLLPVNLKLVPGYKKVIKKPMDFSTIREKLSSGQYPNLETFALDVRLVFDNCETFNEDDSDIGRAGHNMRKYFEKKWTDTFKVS
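AlphaScreen displacement of biotin-H3(5-23)K14Ac peptide (50 nM final) from BAZ2B (50 nM final) in PBS pH 7.4, 0.01% Tween-20; complex preformed 30 min RT, then compounds (top 110 uM) 30 min RT, beads 20 min dark.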
Hits are given with their value; [ ] = dose if it differs, or a comment. The call rests on the fitted dose curve; in most records, active means well fitted curve in the direction sought with a large enough effect; inconclusive means small, poorly fitted or top-dose-only effect, or another doubt; inactive means no such curve, though single readings can be large; an effect the other way counts as inactive or inconclusive.

Screening CCCCS(=O)(=O)/C=C\C1C2C=CC(C2)C1S(=O)(=O)CCCC (centres undefined) returned Sfp inh inactive, HP1b binding inh inactive, JMJD2A Tudor inh inactive, G9a block inactive, PLK1 PBD inh inactive and BAZ2B block inactive.
`COc1ccccc1CN(Cc1cccnc1)S(=O)(=O)c1ccc(-n2cnnn2)c(OC)c1` gave Sfp inh inactive, HP1b binding inh inactive, JMJD2A Tudor inh inactive, G9a block inactive, PLK1 PBD inh inactive and BAZ2B block inactive.
`O=C(O)CN1C(=O)/C(=C2\C(=O)N(Cc3ccccc3Cl)c3ccccc32)SC1=S` gave Sfp inh inactive, HP1b binding inh inactive, JMJD2A Tudor inh inconclusive, G9a block 14µM, PLK1 PBD inh 27µM and BAZ2B block inconclusive.
`COc1ccc(NCC(=O)N/N=C2\CCCC(C)C2)cc1` (centres undefined) gave Sfp inh inactive, HP1b binding inh inactive, JMJD2A Tudor inh inactive, G9a block inactive, PLK1 PBD inh inactive and BAZ2B block inactive.
`COc1ccc(CNC(=O)Cc2ccc(NC(=O)N3CCSc4ncccc43)cc2)cc1OC` gave HP1b binding inh inactive, JMJD2A Tudor inh inactive, G9a block inactive and BAZ2B block inactive.
Screening COc1ccccc1N1CCN(C(=O)c2cc3c(=O)n(Cc4cccnc4)ccc3nc2C)CC1 returned HP1b binding inh inactive, JMJD2A Tudor inh inactive, G9a block inactive and BAZ2B block inactive.
Screening Cc1ccc(C(=O)NC(=S)NNC(=O)CCN2CCOCC2)cc1 returned Sfp inh inactive, HP1b binding inh inactive, JMJD2A Tudor inh inactive, G9a block 8.91µM, PLK1 PBD inh inactive and BAZ2B block 56.2µM.
Cc1nc(-c2ccccc2)sc1-c1n[nH]c(=S)n1C was read as Sfp inh inactive, HP1b binding inh inactive, JMJD2A Tudor inh 10µM, G9a block 3.5µM, PLK1 PBD inh inactive and BAZ2B block 79µM.
For CCSc1nccc(-c2nn(-c3ccc(C)cc3)ccc2=O)n1 the results were Sfp inh inactive, HP1b binding inh inactive, JMJD2A Tudor inh inactive, G9a block 79.4µM, PLK1 PBD inh inactive and BAZ2B block inactive.
COCc1cccc(C(=O)NC(c2ccccc2)c2ccccc2)c1 was read as Sfp inh inactive, HP1b binding inh inactive, JMJD2A Tudor inh inactive, G9a block inactive, PLK1 PBD inh inactive and BAZ2B block inactive.
Screening O=C(Oc1ccc(C(=S)N2CCCCC2)cc1)c1ccccc1F returned Sfp inh inactive, HP1b binding inh inactive, JMJD2A Tudor inh inactive, PLK1 PBD inh inactive and BAZ2B block inactive.
CN(C)c1nc(-c2cn(CCC#N)c3ccccc23)cs1 was read as Sfp inh inactive, HP1b binding inh inactive, JMJD2A Tudor inh 50µM, G9a block 28µM, PLK1 PBD inh 27µM and BAZ2B block inconclusive.
For Cc1ccc(-c2cc(C(=O)N3CCN(c4ncccn4)CC3)c3ccccc3n2)cc1 the results were Sfp inh inactive, HP1b binding inh inactive, JMJD2A Tudor inh inactive, G9a block 44.7µM, PLK1 PBD inh inactive and BAZ2B block inactive.
For CC(C)(C)NC(=O)C(c1cccs1)N(C(=O)c1csnn1)c1cccc(F)c1 (centres undefined) the results were Sfp inh inactive, HP1b binding inh inactive, JMJD2A Tudor inh inactive, PLK1 PBD inh inactive and BAZ2B block inconclusive.
O=C(CCS(=O)(=O)c1ccc(Br)cc1)Nc1ccc2c(c1)OCO2 was read as Sfp inh inactive, HP1b binding inh inconclusive, JMJD2A Tudor inh 50µM, G9a block inconclusive, PLK1 PBD inh inconclusive and BAZ2B block 50µM.
`COc1cccc(C2c3c(oc4cc(C)cc(C)c4c3=O)C(=O)N2CCc2ccc(OC)c(OC)c2)c1` (centres undefined) gave HP1b binding inh inactive, JMJD2A Tudor inh inactive, G9a block inconclusive and BAZ2B block inactive.
Cc1nc2ccc(S(=O)(=O)N(CC(=O)Nc3cccc(F)c3)Cc3ccccc3)cc2s1 was read as HP1b binding inh inactive, JMJD2A Tudor inh inactive, G9a block inactive and BAZ2B block inactive.
CS(=O)(=O)N1CCCC(C(=O)NCCCN2CCc3ccccc3C2)C1 (centres undefined) was read as Sfp inh inactive, HP1b binding inh inactive, JMJD2A Tudor inh 79µM, G9a block 11µM, PLK1 PBD inh inactive and BAZ2B block inactive.
Cn1cc(Br)c(C(=O)Nc2sc3c(c2C#N)CCC3)n1 was read as Sfp inh inactive, HP1b binding inh inactive, JMJD2A Tudor inh inactive, G9a block 35µM, PLK1 PBD inh inconclusive and BAZ2B block inactive.
O=C1OC(c2cccs2)=N/C1=C/c1ccc(-c2cccc(C(=O)O)c2)o1 was read as Sfp inh inactive, HP1b binding inh inconclusive, JMJD2A Tudor inh 50µM, G9a block 7.9µM, PLK1 PBD inh inactive and BAZ2B block 25µM.
Screening CCOc1ccc(OCCOCCn2ccnc2)cc1 returned Sfp inh inactive, HP1b binding inh inconclusive, JMJD2A Tudor inh 8.9µM, G9a block inconclusive, PLK1 PBD inh inactive and BAZ2B block 79µM.
For O=C(NCc1ccc2c(c1)OCO2)c1cc([N+](=O)[O-])ccc1N1CCCCC1 the results were Sfp inh inactive, HP1b binding inh inactive, JMJD2A Tudor inh inactive, G9a block 45µM, PLK1 PBD inh inactive and BAZ2B block inactive.
Screening Cn1c(=O)c2c(nc(N/N=C/c3cccs3)n2C)n(C)c1=O returned Sfp inh inactive, HP1b binding inh inactive, JMJD2A Tudor inh inactive, G9a block inconclusive, PLK1 PBD inh inactive and BAZ2B block inactive.
For CCC1(C)Cc2nc3sc(C(=O)O)c(N)c3cc2CO1 (centres undefined) the results were Sfp inh 28.2µM, HP1b binding inh inactive, JMJD2A Tudor inh 50.1µM, G9a block 3.55µM, PLK1 PBD inh inactive and BAZ2B block inactive.
O=C(CCN1C(=O)/C(=C/c2ccc(F)cc2)SC1=S)NCCc1cnc[nH]1 was read as Sfp inh inactive, HP1b binding inh inactive, JMJD2A Tudor inh inconclusive, G9a block 28.2µM, PLK1 PBD inh inconclusive and BAZ2B block 17.8µM.
`Cc1cccc(OCCCCCN2CCOCC2)c1C` gave Sfp inh inactive, HP1b binding inh inactive, JMJD2A Tudor inh inactive, G9a block inactive, PLK1 PBD inh inactive and BAZ2B block inactive.
`Cc1cc(C)n2c(NC3CCCC3)c(-c3cc4ccccc4o3)nc2n1` gave PLK1 PBD inh inactive.
Screening CC1=C2C(CCS2(=O)=O)CC2(C1)C(=O)OC(C)(C)OC2=O (centres undefined) returned Sfp inh inactive, HP1b binding inh inactive, JMJD2A Tudor inh inactive, G9a block 50µM, PLK1 PBD inh inactive and BAZ2B block inactive.
Cc1ccc2c(c1)c1nnc(SCC(=O)Nc3ccccc3C(F)(F)F)nc1n2CC(=O)O was read as Sfp inh inactive, HP1b binding inh inactive, JMJD2A Tudor inh inactive, G9a block inactive, PLK1 PBD inh inactive and BAZ2B block inactive.
